Reference: PubChem BioAssay (NCI)
Where “and” joins values, the source holds several entries; their conditions need not be identical. Identical values can stand only once. Compounds without any hit were thinned out: in the full panel of roughly 83,000, 20% have a hit.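 Compound tested at a single concentration for 48 hours in 96-well plates; a percent growth value below 10 was scored as active.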 Calls of active or inactive are those of the source.

Experiments:
Test in all cases: NCI-60 one-dose screen, 48 h (100 = growth as untreated, 0 = no growth, -100 = all killed)
HCT-15 colon = conditions: 10 µM unless noted
HT29 colon = conditions: 10 µM unless noted
SNB-75 CNS = conditions: 10 µM unless noted
SNB-19 CNS = conditions: 10 µM unless noted
U251 CNS = conditions: 10 µM unless noted
PC-3 prostate = conditions: 10 µM unless noted
SK-MEL-5 melanoma = conditions: 10 µM unless noted
UACC-62 melanoma = test system: UACC-62 melanoma
LOX IMVI melanoma = conditions: 10 µM unless noted
SK-MEL-28 melanoma = conditions: 10 µM unless noted
SK-MEL-2 melanoma = conditions: 10 µM unless noted
EKVX NSCLC = conditions: 10 µM unless noted
SN12C renal = conditions: 10 µM unless noted
UO-31 renal = conditions: 10 µM unless noted
TK-10 renal = test system: TK-10 renal
ACHN renal = conditions: 10 µM unless noted
CAKI-1 renal = conditions: 10 µM unless noted
A498 renal = conditions: 10 µM unless noted
CCRF-CEM leukemia = conditions: 10 µM unless noted
MOLT-4 leukemia = conditions: 10 µM unless noted

Measured: growth

CC(=NCc1ccccc1)c1ccc(O)cc1O
inactive: HCT-15 colon 101% | HT29 colon 104% | SNB-75 CNS 83.2% | SNB-19 CNS 103% | U251 CNS 101% | PC-3 prostate 81.7% | SK-MEL-5 melanoma 95% | UACC-62 melanoma; 10 µM unless noted 88.1% | LOX IMVI melanoma 94.1% | SK-MEL-28 melanoma 103% | SK-MEL-2 melanoma 107% | EKVX NSCLC 111% | SN12C renal 91.8% | UO-31 renal 81.7% | TK-10 renal; 10 µM unless noted 92.8% | ACHN renal 96.6% | CAKI-1 renal 107% | A498 renal 100% | CCRF-CEM leukemia 85% | MOLT-4 leukemia 89.7%

c1ccc(-c2cc(-c3cc(-c4ccccc4)on3)no2)cc1
active: ACHN renal -3.89%
inactive: HCT-15 colon 17.5% | HT29 colon 21.2% | SNB-75 CNS 123% | SNB-19 CNS 101% | U251 CNS 73.8% | PC-3 prostate 128% | SK-MEL-5 melanoma 101% | UACC-62 melanoma; 10 µM unless noted 89.7% | LOX IMVI melanoma 69.2% | SK-MEL-28 melanoma 102% | SK-MEL-2 melanoma 20.5% | EKVX NSCLC 121% | SN12C renal 92.9% | UO-31 renal 92.1% | TK-10 renal; 10 µM unless noted 104% | CAKI-1 renal 35.5% | A498 renal 97.6% | CCRF-CEM leukemia 81.9% | MOLT-4 leukemia 63.7%

CC(C)(C)CC(N)=O
inactive: HCT-15 colon 94.9% | HT29 colon 102% | SNB-75 CNS 96.4% | SNB-19 CNS 101% | U251 CNS 95.1% | PC-3 prostate 97.9% | SK-MEL-5 melanoma 94.1% | UACC-62 melanoma; 10 µM 103% | UACC-62 melanoma; 100 µM 79.5% and 18.4% | LOX IMVI melanoma 98.1% | SK-MEL-28 melanoma 102% | SK-MEL-2 melanoma 102% | SN12C renal 102% | UO-31 renal 104% | TK-10 renal; 10 µM 100% | TK-10 renal; 100 µM 105% and 103% | ACHN renal 96.9% | CAKI-1 renal 94.4% | A498 renal 90.7% | CCRF-CEM leukemia 102% | MOLT-4 leukemia 108%

N#Cc1ccccc1-c1ccc(Cn2c(-c3cscn3)nc3c(Cl)cccc32)cc1
inactive: HCT-15 colon 77.9% | HT29 colon 71% | SNB-75 CNS 78% | SNB-19 CNS 88.5% | U251 CNS 79.1% | PC-3 prostate 54.4% | SK-MEL-5 melanoma 55.3% | UACC-62 melanoma; 10 µM unless noted 75% | LOX IMVI melanoma 65.7% | SK-MEL-28 melanoma 105% | SK-MEL-2 melanoma 75.9% | EKVX NSCLC 76.9% | SN12C renal 91.2% | UO-31 renal 46% | TK-10 renal; 10 µM unless noted 81.4% | ACHN renal 80.8% | CAKI-1 renal 70.9% | A498 renal 74.8% | CCRF-CEM leukemia 65.8% | MOLT-4 leukemia 48.2%
